Only some compounds are listed: those with a hit (about 11% of all), similar ones and a draw of the others.
USP28 block: inhibitors of human USP28 deubiquitinase. inhibition, % at 25 µM. actives 3% (n = 47,000). Ubiquitin carboxyl-terminal hydrolase 28 (Homo sapiens), Q96RU2. purified USP28, Ub-rhodamine cleavage fluorescence, 30 min
USP17 block: inhibitors of human USP17 deubiquitinase; Ubiquitin carboxyl-terminal hydrolase 17-like protein 5 (Homo sapiens), A8MUK1; purified USP17, Ub-rhodamine cleavage fluorescence, 3 h; inhibition, % at 50 µM; actives 6.5% (n = 47,000)
USP30 block: inhibitors of human USP30 deubiquitinase; purified USP30, Ub-rhodamine cleavage fluorescence; actives 5.3% (n = 47,000); Ubiquitin carboxyl-terminal hydrolase 30 (Homo sapiens), Q70CQ3; inhibition, % at 25 µM
Target sequence (Q70CQ3 whole entry, looked up): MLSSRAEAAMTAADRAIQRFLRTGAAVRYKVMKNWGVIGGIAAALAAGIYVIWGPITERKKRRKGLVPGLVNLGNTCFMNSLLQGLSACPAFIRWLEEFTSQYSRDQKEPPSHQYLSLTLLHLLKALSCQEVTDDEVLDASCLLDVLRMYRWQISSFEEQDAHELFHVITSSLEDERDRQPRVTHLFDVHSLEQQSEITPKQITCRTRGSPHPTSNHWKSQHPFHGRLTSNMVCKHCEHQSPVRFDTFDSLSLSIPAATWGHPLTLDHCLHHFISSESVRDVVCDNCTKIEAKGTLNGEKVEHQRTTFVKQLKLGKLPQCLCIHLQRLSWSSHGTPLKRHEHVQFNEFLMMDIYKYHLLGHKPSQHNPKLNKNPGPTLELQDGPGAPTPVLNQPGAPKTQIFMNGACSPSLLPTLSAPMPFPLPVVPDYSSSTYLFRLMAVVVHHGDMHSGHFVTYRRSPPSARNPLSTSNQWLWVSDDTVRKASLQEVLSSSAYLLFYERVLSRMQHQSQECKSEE
* = called active by the depositor; i = inactive; x = no result given. Cut-off read from the data, not from the text of the source: active = inhibition above about 30%; inactive = the rest.

SMILES	USP28 block	USP17 block	USP30 block
CCn1c(SCC(=O)N2CCc3ccccc32)nnc1-c1ccc(C)c(Cl)c1	8	33*	21
C/C1=C\CCC(C)C(O)CC(O)C(C)C(O)CCC(C)C(O)CC2(O)OC(CC(OC(=O)CC(=O)O)CC(O)CC(O)CC(O)C(C)C(O)/C=C/C(C)C(C(C)CCCCCCCCN=C(N)N)OC1=O)CC(O)C2O (configuration not stated)	51*	2	-42
Cc1ccc(C2N3CC4(C)CN2CC(c2ccccc2)(C3)C4=O)cc1 (configuration not stated)	11	19	34*
CCCCc1ccc(NC(=O)Nc2ccccc2C(=O)NCC2CC2)cc1	14	31*	27
Cc1cc(C)c2[nH]c(=O)c(CN(CCCN3CCOCC3)C(=O)Nc3ccccc3)cc2c1	-4	-1	10
COc1ccccc1OCCSc1nnc(-c2ccc3c(c2)OCCCO3)n1C	11	9	18
Cn1c(=O)c2c(-c3cccc(F)c3)c(Nc3ccccc3)oc2n(C)c1=O	39*	-5	15
O=C(c1ccc(Cl)cc1)[C@H]1[C@]2(C(=O)Nc3ccccc32)[C@@H]2CCCN2[C@@]12C(=O)Nc1ccccc12	7	11	5
O=C(COc1ccc(Br)cc1Cl)c1c[nH]c2ccccc12	-23	-4	-134
O=C(Cn1cnc2c(cnn2-c2ccc(F)cc2)c1=O)Nc1ccc2c(c1)OCCCO2	2	10	22
CCCCCC1CCC(c2nnc(-c3ccc(F)cc3)o2)CC1 (configuration not stated)	-4	-1	-16
COc1cccc(C(=O)OCC(=O)Nc2ccc(C)c(S(=O)(=O)N3CCCCC3)c2)c1OC	16	7	11
COc1cc(Cl)ccc1-c1nc(-c2ccn3cnnc3c2)no1	-17	-28	-78
COc1cc(NC(=O)CSc2cc(=O)n(C)c3cc(Cl)ccc23)cc(OC)c1OC	-3	-15	-2
COC(=O)c1ccc(C(=O)OC)c(NC(=O)c2nn(-c3ccccc3)c(=O)cc2OC)c1	2	37*	14
COc1ccccc1NC(=O)CNC(=O)c1nn(-c2ccc(OC)c(OC)c2)c(=O)c2ccccc12	-3	68*	7
Cc1cccc(NC(=O)Cn2cc(C(=O)N3CCCCC3)c(=O)c3ccc(C)nc32)c1	0	3	12
COc1ccc(-c2nc3ccccc3c(=O)n2CCCCOc2cccc(Cl)c2)cc1	-15	-3	-6
Cc1ccc(NC(=O)N2CCC(c3nc(C(=O)N4CCCC4)c(C)o3)CC2)cc1	6	4	33*
COc1ccc(CNC(=O)Cc2ccc3ccccc3c2)cc1OC	4	-2	5
O=C(CC1CCN(C(=O)Nc2ccccc2)CC1)N1CCOCC1	6	6	9
Cc1sc(NCc2ccccc2)nc1-c1ccccc1	40*	-7	1
CCN(CC)c1cc(C)c2cc(NC(=O)c3ccncc3)ccc2n1	71*	-17	-20
COc1ccc(-c2cc(=O)c3cc(OC(=O)C4CCCCC4)ccc3o2)cc1	7	-37	1
COc1ccc(-c2nnc(NC(=O)c3cccc(SC)c3)o2)cc1	0	-45	15
SMILES	USP28 block	USP17 block	USP30 block
O=C(NC1CCCCC1)N1CC(c2nc(-c3ccc[nH]c3=O)no2)C1	-21	-21	-6
O=C(Cn1c(=O)n(-c2ccc(F)cc2)c2ncccc21)NCc1ccccc1	23	18	9
COC(=O)C1CCN(Cc2cc(=O)oc3cc(OC)ccc23)CC1	-1	0	0
CC1Cc2ccccc2N1C(=O)CSc1nnc(-c2ccc3c(c2)OCCO3)n1C (configuration not stated)	0	-4	13
COc1ccc2nc(N3CC(C(=O)N4CCC5(CC4)OCCO5)C3)sc2c1	0	-8	-1
COc1cccc(C2c3[nH]c4ccccc4c3C[C@@H]3C(=O)N(C4CCCC4)CC(=O)N23)c1OC (some centres not stated)	-28	-18	-86
COc1ccc2c(c1)CCc1c-2n[nH]c1C(=O)Nc1ccc(F)cc1C	6	15	30*
Cc1cc2nc(C3CCN(Cc4ccc(F)cc4F)CC3)cc(N)n2n1	-14	-9	-14
CCC(C)NC(=O)c1ccc(Cn2c(SCc3ccc(C)cc3)nc3ccncc32)cc1 (configuration not stated)	22	4	0
CC(=O)N1CC(C(=O)NCc2ccc3c(c2)OCO3)C1	9	2	28
CCN(c1ccccc1)S(=O)(=O)c1ccc2c(c1)OCC(=O)N2	-1	-3	1
Cc1ccnc(NC(=O)c2ccn(COc3ccc(F)cc3)n2)c1	14	10	40*
Cc1sc(NC(=O)CN(C)C2CCCCC2)nc1-c1ccc2c(c1)CCN2C(=O)c1cccc(F)c1	-9	12	6
O=C(Nc1cc2c3c(c1)CC(=O)N3CCC2)c1ccc(F)cc1	9	-2	-29
O=C(c1ccccc1)N1CC[C@H](c2nnc(-c3ccncc3)o2)C1	-1	-1	1
CCOc1ccc(-n2ccnc(NCc3ccc(OC)cc3)c2=O)cc1	12	4	20
CCCC(=O)N1CC(c2nc(-c3ccccc3)no2)C2(CCOCC2)C1 (configuration not stated)	0	-1	-29
COc1cccc2cccc(O)c12	12	85*	-58
CCc1nnc(-c2csc(S(=O)(=O)N3CCCCCC3)c2)o1	10	5	19
COC(=O)c1ccc(NC(=O)CCc2nnc3ccc(N4CCOCC4)nn23)cc1	13	31*	30
COc1cccc(NC(=O)C2CCCN(c3cnc4nccnc4c3)C2)c1 (configuration not stated)	-159	-129	i
CCOC(=O)c1noc2nc(C)n(Cc3nc(-c4ccccc4C)oc3C)c(=O)c12	-6	0	-6
Cc1ccc(NC(=O)c2cc3c(s2)CCC3)cc1	37*	49*	-26
COc1ccc(-c2onc(C)c2C)cc1S(=O)(=O)NCc1ccccc1	-3	-40	1
Cc1ccc(CNC(=O)Cn2c(=O)n(-c3ccccc3)c3ncccc32)cc1	4	51*	-7
O=C(NC1CCS(=O)(=O)C1)c1ccnc(Cc2ccccc2F)c1 (configuration not stated)	-2	2	5
O=C(CCSc1ccccc1)Nc1ccc(-c2nc3ccccc3o2)cc1	-2	3	-24
COCCNC(=O)Cn1c(=O)n(Cc2ccc(C(=O)NCc3ccc(C)cc3)cc2)c(=O)c2ccccc21	84*	77*	90*
